Test in all cases: peptide microarray binding signal (635 nm), min-max normalized on array (fraction of array maximum); higher = stronger binding
Common to all, as to conditions: peptide region: H3 1-13

Assay [1] concerns the target T1, HaloTag-ATRX ADD domain (163-292).
T1 chain: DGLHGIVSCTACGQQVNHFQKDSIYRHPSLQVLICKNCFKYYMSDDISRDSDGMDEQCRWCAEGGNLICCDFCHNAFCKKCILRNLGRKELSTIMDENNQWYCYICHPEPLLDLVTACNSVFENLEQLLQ
The protocol: (§1)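 Histone 13-mer peptides were synthesized as cellulose conjugates with a C-terminal 20-atom PEG linker and printed in triplicate on nitrocellulose. The sequence given is the unmodified backbone; PTMs (Kme1/2/3, Kac, Sph/Tph, Rme/Rme2a/Rme2s, Rcit) are listed in the label and the 'peptide modifications' condition. Slides were probed at 4 °C for 1 h with biotin-labelled (HQ)5-HaloTag reader fusions (ATRX-ADD, ING2-PHD) then streptavidin-Alexa647, or with rabbit histone antibodies then anti-rabbit Alexa647. The mean 635 nm signal of the triplicate spots was scaled 0-1 between the lowest and highest values on each array.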

Assay [2] addresses HaloTag-ING2 PHD (mouse Ing2 200-280). Here is the method:
as §1

For assay [3], the target named is anti-H3K4me3 antibody ab8580. Here is the method: as §1
For assay [4], the target named is anti-H3K9me3 antibody ab8898. The protocol:
as §1

[5] abbreviates: peptide modifications: H3R2me2a H3K4me3, binder concentration: 1:2,000 dilution.
[6] abbreviates: peptide modifications: H3R2me2a H3K4me3, binder concentration: 1:10,000 dilution.
Setting [7] is: peptide modifications: H3R2me2a H3K4me2, binder concentration: 1:2,000 dilution.
The mark [8] stands for this setting: peptide modifications: H3R2me2a H3K4me2, binder concentration: 1:10,000 dilution.
Where [9] appears, read: peptide modifications: H3R2cit H3K9me3, binder concentration: 1:2,000 dilution.
Setting [10] is: peptide modifications: H3R2cit H3K9me3, binder concentration: 1:10,000 dilution.
Setting [11] is: peptide modifications: H3R2me1 H3K4me1, binder concentration: 1:2,000 dilution.
Where [12] appears, read: peptide modifications: H3R2me1 H3K4me1, binder concentration: 1:10,000 dilution.
The mark [13] stands for this setting: peptide modifications: H3R2me1 H3T6ph, binder concentration: 1:2,000 dilution.
Where [14] appears, read: peptide modifications: H3R2me1 H3T6ph, binder concentration: 1:10,000 dilution.
[15] abbreviates: peptide modifications: H3R2me1 H3K9ac, binder concentration: 1:2,000 dilution.
[16] abbreviates: peptide modifications: H3R2me1 H3K9ac, binder concentration: 1:10,000 dilution.
[17] abbreviates: peptide modifications: H3R2me1, binder concentration: 1:2,000 dilution.
Where [18] appears, read: peptide modifications: H3R2me1, binder concentration: 1:10,000 dilution.
Where [19] appears, read: peptide modifications: H3R2me1 H3K4me2, binder concentration: 1:2,000 dilution.
[20] abbreviates: peptide modifications: H3R2me1 H3K4me2, binder concentration: 1:10,000 dilution.
Where [21] appears, read: peptide modifications: H3R2me1 H3K9me1, binder concentration: 1:2,000 dilution.
[22] abbreviates: peptide modifications: H3R2me1 H3K9me1, binder concentration: 1:10,000 dilution.
Where [23] appears, read: peptide modifications: H3R2me1 H3K9me3, binder concentration: 1:2,000 dilution.
Where [24] appears, read: peptide modifications: H3R2me1 H3K9me3, binder concentration: 1:10,000 dilution.

± gives the standard deviation.

The values that follow come from the supplement of paper PMC4022240.

As for ARTKQTARKSTGG [H3 1-13 A Rme2a T Kme3 Q T A R K S T G G], the “peptide microarray binding signal” value in assay [1] (peptide modifications: H3R2me2a H3K4me3, binder concentration: 50 nM) is 0.00912 ± 0.00034; in assay [1] (peptide modifications: H3R2me2a H3K4me3, binder concentration: 500 nM) it was 0.0301 ± 0.00069; in assay [2] (peptide modifications: H3R2me2a H3K4me3, binder concentration: 10 nM), 0.0149 ± 0.0016; in assay [2] (peptide modifications: H3R2me2a H3K4me3, binder concentration: 100 nM) it was 0.013 ± 0.0056; in assay [3] (setting [5]) it was 0.989 ± 0.041; in assay [3] (setting [6]) it was 0.193 ± 0.0034. The “peptide microarray binding signal” value in assay [4] (setting [5]) was 0.249 ± 0.031; in assay [4] (setting [6]) it was 0.0997 ± 0.026.

As to ARTKQTARKSTGG [H3 1-13 A Rme2a T Kme2 Q T A R K S T G G], the “peptide microarray binding signal” value in assay [1] (peptide modifications: H3R2me2a H3K4me2, binder concentration: 50 nM) worked out at 0.00837 ± 0.00013; in assay [1] (peptide modifications: H3R2me2a H3K4me2, binder concentration: 500 nM), 0.0168 ± 0.00084; in assay [2] (peptide modifications: H3R2me2a H3K4me2, binder concentration: 10 nM), 0.0141 ± 0.00071; in assay [2] (peptide modifications: H3R2me2a H3K4me2, binder concentration: 100 nM), 0.0206 ± 0.0044; in assay [3] (setting [7]), 0.0754 ± 0.017; in assay [3] (setting [8]) it was 0.0898 ± 0.0086. Besides, the “peptide microarray binding signal” value in assay [4] (setting [7]) was 0.00464 ± 0.0004; in assay [4] (setting [8]) it was 0.00386 ± 0.00011.

As for ARTKQTARKSTGG [H3 1-13 A Rcit T K Q T A R Kme3 S T G G], the “peptide microarray binding signal” value in assay [1] (peptide modifications: H3R2cit H3K9me3, binder concentration: 50 nM) was found to be 0.435 ± 0.044; in assay [1] (peptide modifications: H3R2cit H3K9me3, binder concentration: 500 nM), 0.525 ± 0.024; in assay [2] (peptide modifications: H3R2cit H3K9me3, binder concentration: 10 nM) it was 0.0492 ± 0.0064; in assay [2] (peptide modifications: H3R2cit H3K9me3, binder concentration: 100 nM), 0.0792 ± 0.014; in assay [3] (setting [9]) it was 0.137 ± 0.007; in assay [3] (setting [10]) it was 0.0635 ± 0.0071. Moreover, the “peptide microarray binding signal” value stood at 0.676 ± 0.04 in assay [4] (setting [9]) and 0.408 ± 0.044 in assay [4] (setting [10]).

In the case of ARTKQTARKSTGG [H3 1-13 A Rme T Kme Q T A R K S T G G], the “peptide microarray binding signal” value amounted to 0.00746 ± 0.00026 in assay [1] (peptide modifications: H3R2me1 H3K4me1, binder concentration: 50 nM); 0.0155 ± 0.00095 in assay [1] (peptide modifications: H3R2me1 H3K4me1, binder concentration: 500 nM); 0.0585 ± 0.006 in assay [2] (peptide modifications: H3R2me1 H3K4me1, binder concentration: 10 nM); 0.147 ± 0.034 in assay [2] (peptide modifications: H3R2me1 H3K4me1, binder concentration: 100 nM); 0.0545 ± 0.02 in assay [3] (setting [11]); 0.023 ± 0.0071 in assay [3] (setting [12]). The “peptide microarray binding signal” value in assay [4] (setting [11]) turned out to be 0.00248 ± 0.00029; in assay [4] (setting [12]), 0.00127 ± 1.3e-05.

Turning to ARTKQTARKSTGG [H3 1-13 A Rme T K Q Tph A R K S T G G], the “peptide microarray binding signal” value in assay [1] (peptide modifications: H3R2me1 H3T6ph, binder concentration: 50 nM) worked out at 0.00589 ± 0.00086; in assay [1] (peptide modifications: H3R2me1 H3T6ph, binder concentration: 500 nM), 0.00971 ± 0.00097; in assay [2] (peptide modifications: H3R2me1 H3T6ph, binder concentration: 10 nM) it was 0.00269 ± 4e-05; in assay [2] (peptide modifications: H3R2me1 H3T6ph, binder concentration: 100 nM) it was 0.0186 ± 0.0023; in assay [3] (setting [13]), 0.000774 ± 4.3e-05; in assay [3] (setting [14]), 0.000799 ± 2.2e-05. For the same molecule, the results for the “peptide microarray binding signal” value in assay [4] (setting [13]) and in assay [4] (setting [14]) were 0.0018 ± 6.1e-05 and 0.000634 ± 1.2e-05, respectively.

With ARTKQTARKSTGG [H3 1-13 A Rme T K Q T A R Kac S T G G], the “peptide microarray binding signal” value in assay [1] (peptide modifications: H3R2me1 H3K9ac, binder concentration: 50 nM) was determined as 0.0167 ± 0.0025; in assay [1] (peptide modifications: H3R2me1 H3K9ac, binder concentration: 500 nM), 0.121 ± 0.14; in assay [2] (peptide modifications: H3R2me1 H3K9ac, binder concentration: 10 nM), 0.0337 ± 0.00085; in assay [2] (peptide modifications: H3R2me1 H3K9ac, binder concentration: 100 nM), 0.0529 ± 0.0063; in assay [3] (setting [15]), 0.0105 ± 0.0012; in assay [3] (setting [16]) it was 0.00999 ± 0.00055. In addition, the “peptide microarray binding signal” value in assay [4] (setting [15]) amounted to 0.085 ± 0.13; in assay [4] (setting [16]), 0.0364 ± 0.046.

Consider ARTKQTARKSTGG [H3 1-13 A Rme T K Q T A R K S T G G], for which the “peptide microarray binding signal” value in assay [1] (peptide modifications: H3R2me1, binder concentration: 50 nM) is 0.0145 ± 0.00019; in assay [1] (peptide modifications: H3R2me1, binder concentration: 500 nM), 0.0334 ± 0.0026; in assay [2] (peptide modifications: H3R2me1, binder concentration: 10 nM) it was 0.0175 ± 0.0043; in assay [2] (peptide modifications: H3R2me1, binder concentration: 100 nM) it was 0.0456 ± 0.0031; in assay [3] (setting [17]), 0.000698 ± 1.7e-05; in assay [3] (setting [18]) it was 0.000742. Also, the results for the “peptide microarray binding signal” value in assay [4] (setting [17]) and in assay [4] (setting [18]) were 0.00202 ± 0.0002 and 0.000461, respectively.

For ARTKQTARKSTGG [H3 1-13 A Rme T Kme2 Q T A R K S T G G], the “peptide microarray binding signal” value came to 0.00715 ± 0.0002 in assay [1] (peptide modifications: H3R2me1 H3K4me2, binder concentration: 50 nM); 0.017 ± 0.0047 in assay [1] (peptide modifications: H3R2me1 H3K4me2, binder concentration: 500 nM); 0.219 ± 0.059 in assay [2] (peptide modifications: H3R2me1 H3K4me2, binder concentration: 10 nM); 0.175 ± 0.047 in assay [2] (peptide modifications: H3R2me1 H3K4me2, binder concentration: 100 nM); 0.269 ± 0.14 in assay [3] (setting [19]); 0.0639 ± 0.0072 in assay [3] (setting [20]). Besides, the “peptide microarray binding signal” value in assay [4] (setting [19]) turned out to be 0.00439 ± 0.0014; in assay [4] (setting [20]) it was 0.00392 ± 0.00093.

On to ARTKQTARKSTGG [H3 1-13 A Rme T K Q T A R Kme1 S T G G], for which the “peptide microarray binding signal” value was 0.0572 ± 0.0022 in assay [1] (peptide modifications: H3R2me1 H3K9me1, binder concentration: 50 nM); 0.108 ± 0.011 in assay [1] (peptide modifications: H3R2me1 H3K9me1, binder concentration: 500 nM); 0.0402 ± 0.0095 in assay [2] (peptide modifications: H3R2me1 H3K9me1, binder concentration: 10 nM); 0.0772 ± 0.0086 in assay [2] (peptide modifications: H3R2me1 H3K9me1, binder concentration: 100 nM); 0.00991 ± 0.0016 in assay [3] (setting [21]); 0.008959 ± 8.7e-05 in assay [3] (setting [22]). Moreover, the “peptide microarray binding signal” value in assay [4] (setting [21]) was 0.00462 ± 0.00079; in assay [4] (setting [22]) it was 0.0045 ± 0.00015.

On to ARTKQTARKSTGG [H3 1-13 A Rme T K Q T A R Kme3 S T G G], for which the “peptide microarray binding signal” value stood at 1 ± 0.14 in assay [1] (peptide modifications: H3R2me1 H3K9me3, binder concentration: 50 nM); 1 ± 0.23 in assay [1] (peptide modifications: H3R2me1 H3K9me3, binder concentration: 500 nM); 0.0582 ± 0.011 in assay [2] (peptide modifications: H3R2me1 H3K9me3, binder concentration: 10 nM); 0.106 ± 0.024 in assay [2] (peptide modifications: H3R2me1 H3K9me3, binder concentration: 100 nM); 0.088 ± 0.024 in assay [3] (setting [23]); 0.0951 ± 0.017 in assay [3] (setting [24]). Also, the “peptide microarray binding signal” value in assay [4] (setting [23]) was 0.544 ± 0.12; in assay [4] (setting [24]) it was 0.357 ± 0.091.
